Screening data (PubChem BioAssay)
Dicer inh = inhibitors of Dicer pre-microRNA processing, primary screen, biochemical, cat-ELCCA, chemiluminescence; Endoribonuclease Dicer (Homo sapiens), Q9UPY3; cat-ELCCA pre-miR-21 Dicer processing; active compounds read high; z-score at 25 µM; 47,000 compounds, 6% hits; AID 1347074, 2019; in the data active means z-score above about 3, passing the limit was not always enough;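 further: plate controls were vehicle for no effect and no enzyme for full effect; higher signal means more uncleaved substrate so more Dicer inhibition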
Target sequence (Q9UPY3 whole entry, looked up): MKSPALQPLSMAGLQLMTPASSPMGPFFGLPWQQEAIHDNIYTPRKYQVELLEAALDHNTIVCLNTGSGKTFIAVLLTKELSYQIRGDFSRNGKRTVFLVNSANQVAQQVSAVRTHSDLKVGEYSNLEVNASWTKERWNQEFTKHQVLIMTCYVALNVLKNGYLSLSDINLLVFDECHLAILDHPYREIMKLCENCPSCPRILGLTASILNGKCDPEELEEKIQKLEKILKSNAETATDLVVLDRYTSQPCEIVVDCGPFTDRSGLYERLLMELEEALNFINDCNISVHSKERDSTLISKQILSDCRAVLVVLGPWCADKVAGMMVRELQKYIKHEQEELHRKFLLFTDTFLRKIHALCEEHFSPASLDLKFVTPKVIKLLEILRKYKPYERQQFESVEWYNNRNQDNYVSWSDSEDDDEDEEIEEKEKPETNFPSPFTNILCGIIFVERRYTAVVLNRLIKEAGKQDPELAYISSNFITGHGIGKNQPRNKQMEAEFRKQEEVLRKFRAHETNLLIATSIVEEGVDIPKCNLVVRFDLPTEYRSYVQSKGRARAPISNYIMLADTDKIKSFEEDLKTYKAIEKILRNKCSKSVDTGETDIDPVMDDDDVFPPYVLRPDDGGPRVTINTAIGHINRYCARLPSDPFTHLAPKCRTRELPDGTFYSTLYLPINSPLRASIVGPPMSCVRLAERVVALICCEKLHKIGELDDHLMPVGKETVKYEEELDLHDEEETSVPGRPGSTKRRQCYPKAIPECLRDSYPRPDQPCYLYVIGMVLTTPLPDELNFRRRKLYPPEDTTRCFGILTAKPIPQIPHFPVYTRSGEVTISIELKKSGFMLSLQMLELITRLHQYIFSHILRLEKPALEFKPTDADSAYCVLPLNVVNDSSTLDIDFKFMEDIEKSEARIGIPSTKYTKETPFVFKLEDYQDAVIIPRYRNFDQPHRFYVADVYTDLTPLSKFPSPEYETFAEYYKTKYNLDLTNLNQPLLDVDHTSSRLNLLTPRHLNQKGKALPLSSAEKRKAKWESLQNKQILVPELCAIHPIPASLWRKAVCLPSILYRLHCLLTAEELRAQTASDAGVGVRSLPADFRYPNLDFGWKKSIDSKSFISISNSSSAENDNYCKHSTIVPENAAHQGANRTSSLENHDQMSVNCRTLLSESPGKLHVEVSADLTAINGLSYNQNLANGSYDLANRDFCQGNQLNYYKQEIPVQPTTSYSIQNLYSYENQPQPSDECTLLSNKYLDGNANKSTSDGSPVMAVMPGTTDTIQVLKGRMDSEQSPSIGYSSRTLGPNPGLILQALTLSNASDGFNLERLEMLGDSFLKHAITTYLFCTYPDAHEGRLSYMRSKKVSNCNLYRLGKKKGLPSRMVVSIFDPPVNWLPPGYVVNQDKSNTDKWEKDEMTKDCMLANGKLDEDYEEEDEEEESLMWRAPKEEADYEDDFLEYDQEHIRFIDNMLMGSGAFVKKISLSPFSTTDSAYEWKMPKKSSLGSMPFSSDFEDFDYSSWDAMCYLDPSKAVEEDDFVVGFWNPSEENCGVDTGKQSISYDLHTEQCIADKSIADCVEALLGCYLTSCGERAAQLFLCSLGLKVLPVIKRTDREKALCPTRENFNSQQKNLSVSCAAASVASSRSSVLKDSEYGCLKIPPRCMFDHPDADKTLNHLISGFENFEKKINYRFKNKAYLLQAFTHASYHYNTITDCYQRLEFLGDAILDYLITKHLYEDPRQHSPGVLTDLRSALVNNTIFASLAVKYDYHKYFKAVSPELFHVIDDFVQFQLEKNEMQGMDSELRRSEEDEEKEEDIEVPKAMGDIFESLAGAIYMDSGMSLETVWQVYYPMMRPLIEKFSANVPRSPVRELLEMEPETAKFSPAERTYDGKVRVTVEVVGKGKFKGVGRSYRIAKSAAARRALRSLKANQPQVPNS
Active calls of the source: *. The entries come from a sample that favours hits as a whole.

SMILES	Dicer inh
Cc1ccc(C(=O)COC(=O)c2ccc3nc(C)c(C)nc3c2)cc1	-0.11
CC12CN3CC(C)(CN(C1)C3c1ccc(Cl)cc1)C2 (centres undefined)	5.13*
O=C(O)Cn1c(=O)n(CC(=O)O)c2ccccc21	1.16
Cc1cc(C)n(C(=O)C2COc3ccccc3O2)n1 (centres undefined)	-0.06
CCOC(=O)C1=C(C)NC2=C(C(=O)CC(C)(C)C2)C1c1ccc(OC)cc1 (centres undefined)	-1.14
COc1ccc(N2CCN(c3oc(COc4ccc(F)cc4)nc3C#N)CC2)cc1	-0.86
CC(=O)/C(C=NC1CCCCNC1=O)=C(\C)O (centres undefined)	-0.52
Oc1ccc(Cl)cc1C1=NN2C(C1)c1ccccc1OC2c1cccnc1 (centres undefined)	0.4
COc1ccc(COC(=O)C2=C(C)NC3=C(C(=O)CC(C)(C)C3)C2c2ccncc2)cc1 (centres undefined)	1.26
CSc1nc(-c2cccs2)c(C#N)c(=O)n1C	-1.14
CC(C)NC(=O)Cn1cc(C(=O)C(C)(C)C)c2ccccc21	0.8
CN(/C=C/c1nnnn1-c1ccccc1)CCN(C)/C=C/c1nnnn1-c1ccccc1	0.34
O=C1c2ccccc2C(=O)N1CNc1ccc(Oc2ccc(Cl)cc2)cc1	5.27
COC(=O)c1ccc(C2C(C#N)=C(N)Oc3n[nH]c(-c4ccc5c(c4)OCO5)c32)cc1 (centres undefined)	-4.93
N#CC1=CNc2ccccc2N=C1N	0.36
O=c1cc(-n2ccc(C(F)(F)F)n2)oc2ccccc12	0.71
c1ccc2c(c1)nc(NCc1ccc3c(c1)OCO3)n2CCN1CCOCC1	-0.44
Cc1ccc(/C=N/N2C(=O)/C(=C/c3ccccc3Cl)N=C2c2ccccc2)o1	-2.13
CCOC(=O)n1c(=O)oc2cc(S(=O)(=O)Nc3ccc(C)cc3)ccc21	1.14
CSc1ccccc1NC(=O)C1CC(c2cccc(Br)c2)=NO1 (centres undefined)	-0.87
O=C(c1ccc(Cl)cc1)c1cnc2ccccc2c1-c1ccccc1	-0.61
CCOC(=O)c1nnn(-c2nonc2N)c1-c1ccccc1Cl	1.27
O=C(O)CNC(=O)c1ccc(Br)cc1	0.52
O=C1c2ccccc2C(=O)N1CNc1ccc(Oc2ccccc2)cc1	3.83*
CCCCOC(=O)C1=C(C)NC2=C(C(=O)CC(C)(C)C2)C1c1ccc(OC)c(OC)c1 (centres undefined)	0.33
SMILES	Dicer inh
CC(C)(C)NC(=O)c1cc2ccccc2o1	4.18*
c1ccc(OCc2nc3ccccc3n2Cc2ccccn2)cc1	0.35
O=C1Nc2ccccc2/C1=C/c1ccc2nsnc2c1	-0.73
CCN(CCS(=O)(=O)c1ccc(Cl)cc1)C(=S)Nc1ccc(Cl)c(Cl)c1	-2.62
C1=C(c2ccccc2)Nc2ncnn2C1c1cccs1 (centres undefined)	0.58
Cc1cc(C)c(N2C(N)=NC(N)=NC2(C)C)c(C)c1	0.39
S=C(NCCc1ccccn1)NN1C2CSC1CS2	-4.26
COc1ccc2[nH]c(C)c(CN3CCC(C)CC3)c(=O)c2c1	3.48*
N=C1C(c2nc3ccccc3s2)=C(O)CN1C1CCCCC1	3.09*
Cc1nn(-c2ccccc2)c(C)c1-c1ccccc1O	0.59
Cc1cccc(C(=O)c2ccccc2C(=O)O)c1	-1.17
CCOC(=O)c1ccc2c(c1)[C@@H]1C=CC[C@@H]1[C@H](c1cccc(OC)c1OC)N2	0.9
COc1ccc(Br)c(C(=O)NN)c1	0
CCOC(=O)c1cc(/C(N)=N/O)c(C)nc1C(F)(F)F	1.15
CCOC(=O)CN(C(=O)COc1nc(-c2ccccc2)cc(C)c1C#N)c1ccccc1C	3.49*
Nc1ccccc1NC(=S)Nc1ccccc1C(F)(F)F	1.82
Oc1ccccc1/C=C/c1nc(-c2ccccc2O)n(-c2ccccc2)n1	10.5*
CCn1c(C)nc2cc(S(=O)(=O)NC)ccc21	2.52
COC(=O)c1ccc(C(=O)OC)c(N2C(=O)CC(Sc3ccccc3N)C2=O)c1 (centres undefined)	2.36
COc1cc2nc(-c3cccc(Br)c3)oc(=O)c2cc1OC	26.6*
O=[N+]([O-])c1ccsc1Oc1ccc(Cl)cc1Cl	4.2*
COC(=O)c1ccc([N+](=O)[O-])cc1Cl	0.03
c1ccc(-c2nc(Nc3ccc4c(c3)OCCO4)c3ccccc3n2)cc1	5.41*
CS(=N)(=O)c1ccc(Oc2ccc([N+](=O)[O-])cn2)cc1 (centres undefined)	-1.02
COc1ccc(-c2noc(CSc3nc(N)c(-c4ccccc4)c(=O)[nH]3)n2)cc1	3.91*
SMILES	Dicer inh
COC(=O)CSC1=C(C#N)C(c2ccc(C)cc2)CC(=O)N1 (centres undefined)	0.65
CCOC(=O)c1c[nH]c2c(-c3ccccc3)c(C(F)(F)F)sc2c1=O	0.13
ON(Cc1ccc(Cl)cc1)Cc1ccc(Cl)cc1	3.01*
C/C(=N\N=C(/C)c1ccc(C)cc1)c1ccc(C)cc1	-1.09
CCN(CC)C(=O)CN(C#N)c1nc(C)cc(C)n1	2.89
Oc1ccc2ccccc2c1N=Nc1ccccc1F	1.43
COC(=O)c1ccc(C2Oc3c(OC)cccc3C3CC(c4cccs4)=NN32)cc1 (centres undefined)	-1.57
Cc1ccc(S(=O)(=O)N2CCN(S(=O)(=O)N3CCOCC3)CC2)c(C)c1	-1.88
Cc1nc(N2CCSCC2)ncc1S(=O)(=O)c1ccc(Cl)cc1	-2.99
COC(=O)c1ccc(C2C(C(=O)OCc3ccc(OC)cc3)=C(C)NC3=C2C(=O)CC(C)(C)C3)cc1 (centres undefined)	0.18
COC(=O)C1=C(C)NC2=C(C(=O)CC(c3ccc(Cl)cc3)C2)C1c1ccc(C)cc1 (centres undefined)	0.95
COc1ccc(/C(C)=N/OC(=O)c2ccc([N+](=O)[O-])cc2)cc1CN1CCCC1	0.69
CCOC(=O)CCc1c(C)c(C#N)c2nc3ccccc3n2c1N1CCN(C)CC1	1.15
O=c1c(C(F)(F)F)cccn1Cc1ccc(Cl)cc1	-0.67
COc1ccccc1CNc1nc2ccccc2n1CCN1CCOCC1	6.17*
COC(=O)c1cnc(NNS(=O)(=O)c2ccc(C)cc2)nc1C(F)(F)F	0.59
CCC(C)OC(=O)C1=C(C)NC2=C(C(=O)CC(c3ccccc3)C2)C1c1ccc(O)cc1 (centres undefined)	2.69
CCOC(=O)c1cc(C#N)c(Sc2n[nH]c(-c3cc(Cl)cc(Cl)c3)n2)nc1C(F)(F)F	-0.27
Cn1c(=O)c2c(nc(NC3CCCCC3)n2Cc2ccc(F)cc2)n(C)c1=O	1.29
COc1ccc(O)c(C2=Nc3ccccc3N=C(C(F)(F)F)C2)c1	3.16*
O=C(O)[C@@H]1CSC([C@H](O)[C@H](O)[C@@H](O)[C@@H](O)CO)N1 (some centres undefined)	-0.66
O=c1oc2ccc(NS(=O)(=O)c3ccc(Cl)cc3)cc2s1	9.77*
CSc1sc(C(=O)N/N=C/c2ccc(Cl)cc2)c2c1C1(CCC2)SCCS1	-0.17
COc1ccc(/C=N/NC(=O)Cn2nc(-c3ccccc3)c(-c3ccccc3)nc2=O)cc1	-1.79
Cc1nc2c(C)cccc2c2c1CCN2c1ccccc1F	3.21*
